In PubChem BioAssay (NCATS):
Results filed as inconclusive are left out. Active and inactive are the calls of the source. The call rests on the fitted dose curve; in most records, active means well fitted curve in the direction sought with a large enough effect; inconclusive means small, poorly fitted or top-dose-only effect, or another doubt; inactive means no such curve, though single readings can be large; an effect the other way counts as inactive or inconclusive.

Legend:
[1] = HPAF-II 18hr Apoptosis Induction qHTS against the NCATS CANVASS Library (AID 1347360); conditions: HPAF-II caspase-3/7 luminescence; series mostly up to 46.1 µM
How it was run: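 Caspase-3/7 activation was measured with luminescent Caspase-Glo 3/7 reagent (15 min, RT) in HPAF-II cancer cells (500 cells/well). Before detection, cells had been treated for 18 h at 37 C with compounds (11 points).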

[2] = HEK293 12hr Apoptosis Induction qHTS against the NCATS CANVASS Library (AID 1347361); conditions: HEK293 caspase-3/7 Caspase-Glo luminescence; series mostly up to 46.1 µM
How it was run: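 HEK293 cells (500/well, DMEM + 10% FBS) were exposed to natural products across an 11-point series for 12 hours at 37 degrees C. Caspase-3/7 activity was then measured with DEVD luciferase luminescence after 15 min at room temperature.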

[3] = tested on: NAD(P)H diaphorase (Clostridium kluyveri); test: Diaphorse counterscreen qHTS: Assay Interference Panel against the NCATS CANVASS Library (AID 1347362); conditions: Diaphorase enzyme, resazurin to resorufin fluorescence; series mostly up to 57.5 µM
How it was run: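 Counterscreen for coupling-enzyme interference: resorufin fluorescence from resazurin/NADH turnover, read after 5 min at room temperature. Compounds were tested over an 11-point series after 15 min dark preincubation with diaphorase in PBS-Tween.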

[4] = biological target: Luciferin 4-monooxygenase (Photinus pyralis) (UniProt P08659); test: Firefly luciferase counterscreen qHTS: Assay Interference Panel against the NCATS CANVASS Library (AID 1347363); conditions: purified firefly luciferase, luminescence inhibition, 5 min; series mostly up to 57.5 µM
Sequence of Luciferin 4-monooxygenase (Photinus pyralis) (P08659 whole entry, looked up): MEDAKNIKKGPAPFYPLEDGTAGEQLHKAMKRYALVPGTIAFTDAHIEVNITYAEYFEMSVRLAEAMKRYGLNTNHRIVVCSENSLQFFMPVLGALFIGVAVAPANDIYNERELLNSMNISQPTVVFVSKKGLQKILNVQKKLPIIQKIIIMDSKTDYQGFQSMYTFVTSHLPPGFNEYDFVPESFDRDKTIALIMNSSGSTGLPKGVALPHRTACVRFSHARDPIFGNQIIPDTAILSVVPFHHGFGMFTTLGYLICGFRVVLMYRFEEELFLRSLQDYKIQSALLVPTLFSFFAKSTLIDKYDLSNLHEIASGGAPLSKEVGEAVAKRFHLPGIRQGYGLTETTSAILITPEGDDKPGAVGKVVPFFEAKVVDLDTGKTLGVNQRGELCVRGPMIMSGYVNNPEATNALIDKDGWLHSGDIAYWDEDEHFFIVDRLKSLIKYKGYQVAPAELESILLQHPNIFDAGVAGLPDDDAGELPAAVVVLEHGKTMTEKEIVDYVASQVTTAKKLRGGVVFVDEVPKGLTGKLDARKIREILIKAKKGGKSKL
How it was run: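 Luminescence inhibition readout: compounds (11-point qHTS) sat 15 min at room temperature with substrate mix (0.013 mM luciferin and ATP), then firefly luciferase was added and signal read 5 min later.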

[5] = KB-8-5-11 Cancer Cell Toxicity qHTS against the NCATS CANVASS Library (AID 1347364); conditions: KB-8-5-11 MDR cells viability, CellTiter-Glo, 72 h; series mostly up to 46.1 µM; further: nearly all actives have a fitted effect of over 75% in size
How it was run: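 CellTiter-Glo luminescence after 72 h exposure; 500 KB-8-5-11 cells/well, DMEM/10% FBS, 37C, 5% CO2; compounds in 11-pt qHTS. Follow-up confirmation included medium with 1uM tariquidar.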

[6] = SDT Cancer Cell Toxicity qHTS against the NCATS CANVASS Library (AID 1347365); conditions: SDT dog glioma viability, ATP luminescence, 72 h; series mostly up to 46.1 µM; further: nearly all actives have a fitted effect of over 60% in size
How it was run: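 Luminescent ATP read-out (CellTiterGlo) after 72 hr compound exposure of dog glioma SDT cells, 500 per well. Eleven-point titrations; bortezomib titration run alongside as control.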

[7] = KB-3-1 Cancer Cell Toxicity qHTS against the NCATS CANVASS Library (AID 1347366); conditions: KB-3-1 viability, CellTiter-Glo luminescence, 72 h; series mostly up to 46.1 µM; further: nearly all actives have a fitted effect of over 75% in size
How it was run: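 CellTiter-Glo luminescence measured viability after 72 h at 37C. KB-3-1 cells were seeded at 500 per well in DMEM/10% FBS.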

[8] = qHTS for ATAD5 Agonist screened against the NCATS CANVASS Library (AID 1347367); conditions: HEK293T ATAD5-luciferase reporter, luminescence, 16 h; series mostly up to 46.1 µM;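 further: luciferase reporter driven by ATAD5 which rises upon DNA damage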
How it was run: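 Genotoxicity via ATAD5-luciferase luminescence after 16 h compound exposure (11-point series) at 37C in HEK293T-ATAD5 cells. CellTiter-Fluor viability read precedes the luminescence read; MMS serves as positive control.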

[9] = G06 Cancer Cell Toxicity qHTS against the NCATS CANVASS Library (AID 1347368); conditions: G06 dog glioma cells, viability ATP luminescence, 72 h; series mostly up to 46.1 µM; further: nearly all actives have a fitted effect of over 60% in size
How it was run: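 ATP luminescence (CellTiterGlo) readout of cytotoxicity. Canine G06 glioma cells, 500/well, 72 hr incubation at 37C with compounds; bortezomib titration served as control.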

[10] = MCF7 Cancer Cell Toxicity qHTS against the NCATS CANVASS Library (AID 1347369); conditions: MCF7 viability, ATP luminescence (CellTiter-Glo), 72 h; series mostly up to 46 µM
How it was run: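 Cytotoxicity was measured as CellTiterGlo luminescence (ATP) after 72 h at 37 °C. The cells were MCF7 at 500 per well, with an 11-point compound concentration series.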

[11] = qHTS for ATAD5 Antagonist screened against the NCATS CANVASS Library (AID 1347370); conditions: HEK293T-ATAD5-luc, 5-FUrd stimulated, luminescence, 16 h; series mostly up to 46.1 µM;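 further: HEK293T cells carrying an ATAD5 luciferase reporter co-treated with 10 µM 5-fluorouridine; nearly all actives have a fitted effect of over 65% in size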
How it was run: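 HEK293T-ATAD5 luc reporter, 2000 cells/well; 5hr attach; cpd + 10 uM 5-FUrd; 16hr 37C, 5% CO2. Readouts: CellTiter-Fluor fluorescence (1hr), then Amplite luciferase luminescence (30min RT).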

[12] = J3T Cancer Cell Toxicity qHTS against the NCATS CANVASS Library (AID 1347371); conditions: J3T dog glioma viability, ATP luminescence, 72 h; series mostly up to 46.1 µM
How it was run: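 Dog glioma J3T, 500 cells/well; cpd 11-pt qHTS; 72 hr, 37C/5% CO2; CellTiterGlo ATP luminescence readout.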

[13] = biological target: Nuclear receptor subfamily 1 group I member 3 (Homo sapiens) (UniProt Q14994); test: qHTS for Constitutive Androstane Receptor (CAR) Antagonist screened against the NCATS CANVASS Library (AID 1347372); conditions: HepG2-hCAR-CYP2B6 luciferase, CITCO-stimulated antagonist mode; series mostly up to 46.1 µM;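 further: cells stimulated with 50 nM CITCO agonist so inhibition reflects antagonism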
Sequence of Nuclear receptor subfamily 1 group I member 3 (Homo sapiens) (Q14994 whole entry, looked up): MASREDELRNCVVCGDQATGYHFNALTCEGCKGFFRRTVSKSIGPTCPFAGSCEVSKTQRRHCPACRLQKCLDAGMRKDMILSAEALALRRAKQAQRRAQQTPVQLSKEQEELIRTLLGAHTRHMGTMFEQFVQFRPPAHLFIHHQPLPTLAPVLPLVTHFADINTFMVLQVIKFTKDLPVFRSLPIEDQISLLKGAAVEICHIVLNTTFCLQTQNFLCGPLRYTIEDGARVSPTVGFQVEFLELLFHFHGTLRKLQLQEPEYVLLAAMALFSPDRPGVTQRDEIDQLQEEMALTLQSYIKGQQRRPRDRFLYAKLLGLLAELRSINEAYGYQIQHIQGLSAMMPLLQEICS
How it was run: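 Antagonist mode: compound added alongside 50 nM CITCO to HepG2-hCAR-CYP2B6 reporter cells, 24hr at 37C. Viability by CellTiter-Fluor fluorescence, then CAR-driven luciferase by ONE-Glo luminescence.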

[14] = 10-beta competent E. coli microbial cell viability qHTS against the NCATS CANVASS Library (AID 1347376); conditions: E. coli 10-beta viability, BacTiter-Glo ATP luminescence, overnight; series mostly up to 46.1 µM
How it was run: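 Luminescence from BacTiter-Glo ATP detection served as the viability read-out; bacteria (0.2 OD) had been incubated overnight at 37C with pin-transferred compounds at 11 concentrations.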

[15] = DH5-alpha competent E. coli microbial cell viability qHTS against the NCATS CANVASS Library (AID 1347377); conditions: BacTiter-Glo ATP luminescence, overnight; series mostly up to 46.1 µM
How it was run: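 Luminescent ATP read-out (BacTiter-Glo, 20 min RT) after overnight 37C culture of DH5-alpha E. coli with compounds; daunomycin control at 0.2 nM–9.2 uM final.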

[16] = qHTS for H2AX Agonists against the NCATS CANVASS Library (AID 1347378); conditions: CHO-K1 H2AX phosphorylation, HTRF TR-FRET, 3 h; series mostly up to 76.9 µM
How it was run: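 Phospho-H2AX (S139) in CHO-K1 lysates measured by HTRF, reported as 665/615 nm emission ratio after 24 hr antibody incubation at room temperature. Cells were first treated with a compound series for 3 hr at 37C (0.76% DMSO final).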

[17] = qHTS for Inflammasome Signaling Inhibitors: IL-1-beta AlphaLISA screen against the NCATS CANVASS Library (AID 1347379); conditions: THP-1 LPS/ATP, IL-1B AlphaLISA secretion, 16 h; series mostly up to 57.5 µM;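 further: human THP-1 cells primed with LPS then triggered with ATP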
How it was run: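 THP-1, 1 hr compound pre-incubation, then LPS 250 ng/mL + ATP 1.25 mM (final); 16 hr total with compound; IL-1B AlphaLISA, ex 680/em 615 nm; 11-point qHTS, up to 57.5 uM final.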

[18] = biological target: Nuclear receptor subfamily 1 group I member 3 (Homo sapiens) (UniProt Q14994); test: qHTS for Constitutive Androstane Receptor (CAR) Agonist screened against the NCATS CANVASS Library (AID 1347373); conditions: HepG2-hCAR-CYP2B6 luciferase reporter, ONE-Glo luminescence; series mostly up to 46.1 µM;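 further: every well also contained 1.5 µM PK11195 alongside the test compound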
How it was run: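 Luciferase read-out (ONE-Glo, 30 min RT) of CYP2B6-2.2kb promoter activity in double-stable HepG2-hCAR cells after 24hr compound exposure with 1.5uM PK11195 present; viability measured first by CellTiter-Fluor.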

[19] = qHTS for Hypoxia signaling pathway (HIF-1) antagonists against the NCATS CANVASS Library (AID 1347374); conditions: HRE-bla ME-180 cells, HIF-1 beta-lactamase reporter, CoCl2; series mostly up to 38.3 µM;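 further: HRE-bla ME-180 cells stimulated with cobalt chloride to stabilize HIF-1alpha; nearly all actives have a fitted effect of over 60% in size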
How it was run: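 Beta-lactamase reporter under HRE control in ME-180 cells; CoCl2 stimulus (60 uM solution as added), compounds 11-pt qHTS, 17 h 37C. CCF4 dye 2 h RT, 460/530 nm emission. CellTiter-Glo viability in same wells.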

[20] = qHTS for Hypoxia signaling pathway (HIF-1) agonists against the NCATS CANVASS Library (AID 1347375); conditions: HRE-bla ME-180 cells, HIF-1 beta-lactamase reporter, 17 h; series mostly up to 38.3 µM
How it was run: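 Read-out: beta-lactamase FRET (CCF4-AM, ex 405, em 460 and 530 nm) after 2 h at room temperature. ME-180 cells stably carrying HRE-bla were treated 17 h at 37C with compounds in an 11-point concentration series.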

Measured: outcome

CC1=C2C(=O)O[C@@H](c3ccoc3)[C@]2(C)CCC1
inactive: [1] | [2] | [3] | [4] | [5] | [6] | [7] | [8] | [9] | [10] | [11] | [12] | [13] | [14] | [15] | [16] | [17]

C/C=C/C=C/C(CC(=O)O)Nc1ccc(C=O)cc1 (configuration not stated)
inactive: [1] | [2] | [3] | [4] | [5] | [6] | [7] | [8] | [9] | [10] | [11] | [12] | [13] | [18] | [19] | [20] | [14] | [15] | [16] | [17]
